Data taken from PubChem BioAssay AID1619 (SRMLSC, 2009).
The whole screen tested about 220,000 compounds, of which about 830 (0.38%) were called active.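 The calls were made as follows: active = compound inhibiting the enzyme by more than half at any dose during confirmatory dose-response retesting; inconclusive = strong single-dose inhibitors picked by rank but not retested; inactive = the rest.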 A selection follows. Results with a measured potency or affinity are listed apart.

Biological target: Leucine aminopeptidase (Plasmodium falciparum (isolate 3D7)) (UniProt Q8IL11)
Sequence (Q8IL11 whole entry, looked up): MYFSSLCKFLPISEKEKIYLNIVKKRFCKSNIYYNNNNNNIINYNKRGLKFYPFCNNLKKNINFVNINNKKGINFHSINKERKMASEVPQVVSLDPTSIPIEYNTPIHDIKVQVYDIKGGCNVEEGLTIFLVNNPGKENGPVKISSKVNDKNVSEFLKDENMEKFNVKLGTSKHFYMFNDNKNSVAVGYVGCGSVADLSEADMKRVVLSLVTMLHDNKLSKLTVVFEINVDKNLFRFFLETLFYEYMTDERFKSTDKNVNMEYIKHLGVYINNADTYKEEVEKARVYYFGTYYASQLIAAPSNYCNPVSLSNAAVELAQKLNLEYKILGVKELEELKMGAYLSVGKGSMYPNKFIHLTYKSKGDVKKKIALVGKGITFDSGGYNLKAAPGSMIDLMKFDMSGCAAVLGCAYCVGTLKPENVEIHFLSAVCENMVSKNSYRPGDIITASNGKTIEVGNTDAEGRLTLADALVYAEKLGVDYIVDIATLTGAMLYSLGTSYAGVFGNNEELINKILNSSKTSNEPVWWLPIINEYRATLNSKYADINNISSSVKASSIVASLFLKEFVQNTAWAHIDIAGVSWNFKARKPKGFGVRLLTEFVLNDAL
Experiment: P. falciparum M17LAP inhibitors, primary screen, biochemical, fluorogenic H-Leu-NHMec substrate, 1536-well (AID 1619);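 also: plate controls were full reaction with DMSO carrier for no effect and no enzyme background for full effect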
Details: recombinant M17LAP, H-Leu-NHMec fluorogenic kinetic assay; at 30 µM; hits give high values

inhibition, inactive:
CCOC(=O)c1sc(-c2ccccn2)nc1C 10.5%
C/C(O)=C(\C#N)c1nc2ccccc2[nH]1 1.5%
CCN(CC)S(=O)(=O)c1ccc(Cl)c(NC(=O)CCCCl)c1 8.77%
NC(=O)C1CCN(C(=O)c2ccc(CS(=O)(=O)c3c(Cl)cccc3Cl)o2)CC1 1.58%
CCCCn1c(N)c(Br)c(=O)[nH]c1=O 10%
COc1cc(OC)c(OC)cc1/C=N/NC(=O)CC1C(=O)NN=C1C (configuration not stated) 53.3%
COc1cc(/C=N/NC(=O)CC2C(=O)NN=C2C)ccc1O (configuration not stated) 10.4%
COc1ccc(OC)c(/C=N/NC(=O)CC2C(=O)NN=C2C)c1 (configuration not stated) -164%
CCOc1cccc(/C=N/NC(=O)CC2C(=O)NN=C2C)c1O (configuration not stated) 3.72%
CCCn1c(C2CC(=O)N(c3ccc(C)cc3)C2)nc2ccccc21 (configuration not stated) 4.53%
O=C(Nc1cccc(F)c1)/C(=C\c1cccnc1)NC(=O)c1cccs1 7.11%
CC1=C(C#N)C(=O)NC(=O)/C1=C/c1ccc(-c2ccc(S(N)(=O)=O)cc2)o1 35.6%
CC1=C(C#N)C(=O)NC(=O)/C1=C\c1ccc(-c2cc(C)c(C)cc2[N+](=O)[O-])o1 24.2%
CC(=O)c1c(O)cc(=O)n(-c2ccccc2)c1-c1ccc(C)cc1 0.53%
CC(=O)c1c(O)cc(=O)n(-c2ccccc2)c1-c1ccc(Cl)cc1 -10.1%
Cc1cccc(Nc2nnc(SCC(=O)c3ccc(Br)s3)s2)c1C 23%
CN(C(=O)CSc1nnc(-c2ccc(Cl)cc2)n1CC1CCCO1)C1CCS(=O)(=O)C1 (configuration not stated) -0.82%
COc1ccc(CNc2nc3nc(C)cc(C)n3n2)cc1OC 4.62%
CSc1nc2nc(-c3ccccc3)cc(C(F)(F)F)n2n1 -8.74%
Cc1cc(C)n2nc(SCc3ccccc3)nc2n1 -5.69%
CSc1nc2nc(C)cc(-c3ccccc3)n2n1 -6.85%
Nc1nc2nc(-c3ccc(OCc4ccccc4)cc3)cc(C(F)(F)F)n2n1 -1.91%
Cc1nc2nc(COc3ccccc3)nn2c(C)c1Cl -4.07%
COc1cc(C)nc2nc(SCc3ccccc3)nn12 -4.54%
COc1ccc(CNc2ncccn2)cc1OC -2.62%
COC(=O)c1c(NC(=O)Cn2cnc([N+](=O)[O-])n2)sc2c1CCC(C)C2 (configuration not stated) 1.07%
O=C(NC1CCN(Cc2ccccc2)CC1)C1CCN(c2nnc(-n3cccc3)s2)CC1 -1.52%
